Positions count from the first letter of the chain named.
Experiments:
Assay in all cases: protein-binding microarray (PBM); PBM: ~300 nM protein, 6 mM HEPES pH 7.8, 80 mM KCl, 0.5 mM EDTA, 0.5 mM EGTA, 6% glycerol, 35 ng/ul poly-dIdC, 1% milk, 1 h, room temperature; Ap Aiptasia and Nv Nematostella (sea anemones) / Co Capsaspora / Aq Amphimedon (sponge) / Dm Drosophila / Hu human; RHD is the Rel homology domain; high values mean tight binding
Conditions in all cases: dsDNA, one strand shown
[1] = molecular target: T1, GST-Nv-NF-kB (Cys allele) (Nematostella vectensis, UniProt E5G601 2-411)
T1 sequence: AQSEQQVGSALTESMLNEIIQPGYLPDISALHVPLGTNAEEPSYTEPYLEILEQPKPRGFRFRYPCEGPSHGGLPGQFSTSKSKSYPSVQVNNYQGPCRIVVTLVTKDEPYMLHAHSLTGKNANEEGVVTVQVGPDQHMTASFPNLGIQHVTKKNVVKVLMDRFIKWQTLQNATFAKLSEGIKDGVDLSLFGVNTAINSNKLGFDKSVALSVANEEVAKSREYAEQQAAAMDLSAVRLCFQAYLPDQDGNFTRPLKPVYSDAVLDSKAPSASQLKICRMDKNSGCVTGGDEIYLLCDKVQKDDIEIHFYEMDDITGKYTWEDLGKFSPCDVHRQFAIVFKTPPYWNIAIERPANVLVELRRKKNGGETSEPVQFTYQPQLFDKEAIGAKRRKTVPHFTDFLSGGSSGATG

[2] = molecular target: T2, GST-Nv-NF-kB (Ser allele) (Nematostella vectensis, UniProt A7UNT2 2-411)
T2 sequence: T1 sequence with Q21R, C66S, S207N, E215Q, V217A, E225K, A268E, D399E

GST-Dm-Relish = molecular target: T3, GST-Dm-Relish (Drosophila melanogaster, UniProt Q94527 99-473)
T3 sequence: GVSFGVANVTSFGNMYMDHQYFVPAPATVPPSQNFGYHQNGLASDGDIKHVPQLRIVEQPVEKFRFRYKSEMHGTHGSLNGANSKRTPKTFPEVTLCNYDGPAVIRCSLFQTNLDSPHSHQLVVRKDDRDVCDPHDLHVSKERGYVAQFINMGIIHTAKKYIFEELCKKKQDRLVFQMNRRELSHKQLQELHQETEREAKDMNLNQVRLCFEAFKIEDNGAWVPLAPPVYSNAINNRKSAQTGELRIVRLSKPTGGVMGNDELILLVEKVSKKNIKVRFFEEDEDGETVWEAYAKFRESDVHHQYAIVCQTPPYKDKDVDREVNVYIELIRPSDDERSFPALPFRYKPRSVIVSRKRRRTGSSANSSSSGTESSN

GST-Aq-NF-kB = molecular target: T4, GST-Aq-NF-kB (Amphimedon queenslandica, UniProt A9Y5G7 2-389)
T4 sequence: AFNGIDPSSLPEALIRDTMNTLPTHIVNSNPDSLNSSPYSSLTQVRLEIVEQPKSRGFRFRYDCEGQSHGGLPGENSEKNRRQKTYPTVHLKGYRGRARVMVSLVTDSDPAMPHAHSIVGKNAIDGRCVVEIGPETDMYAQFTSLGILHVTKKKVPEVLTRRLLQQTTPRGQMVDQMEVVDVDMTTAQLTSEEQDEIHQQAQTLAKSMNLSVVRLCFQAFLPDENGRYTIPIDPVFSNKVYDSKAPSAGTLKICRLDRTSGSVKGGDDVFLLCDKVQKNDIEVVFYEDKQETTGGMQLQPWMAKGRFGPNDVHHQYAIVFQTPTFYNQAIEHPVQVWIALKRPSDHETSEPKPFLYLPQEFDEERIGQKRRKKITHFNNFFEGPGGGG

GST-Hu-p50 = GST-Hu-p50 (Homo sapiens, UniProt P19838 7-356)
Chain of GST-Hu-p50 (P19838 7-356): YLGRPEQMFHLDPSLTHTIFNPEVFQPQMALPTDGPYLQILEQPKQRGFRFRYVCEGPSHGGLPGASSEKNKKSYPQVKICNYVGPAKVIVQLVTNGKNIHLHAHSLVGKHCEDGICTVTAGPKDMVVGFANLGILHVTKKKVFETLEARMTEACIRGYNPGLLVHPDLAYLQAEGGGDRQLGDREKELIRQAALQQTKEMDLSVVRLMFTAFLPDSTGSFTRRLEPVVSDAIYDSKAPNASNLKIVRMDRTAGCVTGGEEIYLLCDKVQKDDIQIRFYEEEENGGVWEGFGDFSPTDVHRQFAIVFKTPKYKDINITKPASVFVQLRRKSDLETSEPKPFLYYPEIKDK

GST-Co-NF-kB = molecular target: T5, GST-Co-NF-kB (Capsaspora owczarzaki, UniProt F1ARL5 200-546)
T5 sequence: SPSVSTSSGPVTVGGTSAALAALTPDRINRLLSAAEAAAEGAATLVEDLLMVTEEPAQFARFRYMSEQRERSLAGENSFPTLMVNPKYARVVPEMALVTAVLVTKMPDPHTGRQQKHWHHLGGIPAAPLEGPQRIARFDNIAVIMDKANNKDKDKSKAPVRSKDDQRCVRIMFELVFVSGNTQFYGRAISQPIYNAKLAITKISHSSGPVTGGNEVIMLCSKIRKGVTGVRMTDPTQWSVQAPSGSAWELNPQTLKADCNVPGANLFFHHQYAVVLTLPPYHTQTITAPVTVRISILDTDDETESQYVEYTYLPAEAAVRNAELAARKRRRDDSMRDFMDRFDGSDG

GST-Ap-NF-kB RHD = molecular target: T6, GST-Ap-NF-kB RHD (Exaiptasia pallida (Aiptasia), UniProt A0A913YAJ5 2-422)
T6 sequence: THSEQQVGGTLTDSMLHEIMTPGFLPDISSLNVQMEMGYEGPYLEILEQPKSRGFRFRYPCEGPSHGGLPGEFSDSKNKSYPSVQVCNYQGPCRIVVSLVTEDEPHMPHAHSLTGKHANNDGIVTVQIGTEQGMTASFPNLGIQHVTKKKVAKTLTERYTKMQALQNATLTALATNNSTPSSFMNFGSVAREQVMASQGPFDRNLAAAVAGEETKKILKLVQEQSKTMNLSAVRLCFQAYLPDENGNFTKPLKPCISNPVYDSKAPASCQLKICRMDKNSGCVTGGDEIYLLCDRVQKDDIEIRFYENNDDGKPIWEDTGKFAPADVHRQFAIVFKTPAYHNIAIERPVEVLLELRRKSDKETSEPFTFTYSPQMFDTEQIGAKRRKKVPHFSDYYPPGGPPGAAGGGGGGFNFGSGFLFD

Row | Sequence | binding signal [1] [z-score] | binding signal [2] [z-score] | binding signal (GST-Dm-Relish) [z-score] | binding signal (GST-Aq-NF-kB) [z-score] | binding signal (GST-Hu-p50) [z-score] | binding signal (GST-Co-NF-kB) [z-score] | binding signal (GST-Ap-NF-kB RHD) [z-score]
1 | CCGATTAACATCAGGTAAATACCTGATGTTAATCGGGTCTTGATTCGCTTGACGCTGCTG | 2.06 | 3.12 | 4.77 | 4.2 | 2.11 | – | –
2 | CCGATTAACATCAAAATTTCCGGTGATGTTAATCGGGTCTTGATTCGCTTGACGCTGCTG | – | 1.02 | 1.67 | 3.05 | 2.46 | – | –
3 | CCGATTAACATCAAAATTTTTCCTGATGTTAATCGGGTCTTGATTCGCTTGACGCTGCTG | – | 1.42 | 2.86 | 1.46 | 1.87 | 1.06 | –
4 | CCGATTAACATCATAATGGGAAATGATGTTAATCGGGTCTTGATTCGCTTGACGCTGCTG | 2.83 | 2.35 | – | 1.68 | 2.18 | 1.93 | –
5 | CCGATTAACATCACCACCACCCCTGATGTTAATCGGGTCTTGATTCGCTTGACGCTGCTG | – | – | 1.39 | 1.75 | 2.36 | 2.34 | 1.55
6 | CCGATTAACATCAATTCCCAAAATGATGTTAATCGGGTCTTGATTCGCTTGACGCTGCTG | 2.17 | 2.29 | 1.29 | 1.31 | 1.25 | 1.45 | –
7 | CCGATTAACATCAGTGGGAAACATGATGTTAATCGGGTCTTGATTCGCTTGACGCTGCTG | 1.93 | 1.79 | – | 2.03 | 1.25 | 3.12 | –
8 | CCGATTAACATCAAAATTTACCGTGATGTTAATCGGGTCTTGATTCGCTTGACGCTGCTG | 1.63 | 3.7 | 3.37 | 2.12 | 2.17 | 1.05 | –
9 | CCGATTAACATCAGTTTGGGAAATGATGTTAATCGGGTCTTGATTCGCTTGACGCTGCTG | 2.49 | 2.26 | – | 1.19 | 1.46 | 2.36 | –
10 | CCGATTAACATCAGAAATTGCCCTGATGTTAATCGGGTCTTGATTCGCTTGACGCTGCTG | 1.33 | – | – | 2.44 | 1.68 | – | –
11 | CCGATTAACATCAGAAAATACCATGATGTTAATCGGGTCTTGATTCGCTTGACGCTGCTG | 1.12 | 1.7 | 3.11 | 1.58 | 1.63 | – | –
12 | CCGATTAACATCAGTTGGGAAAATGATGTTAATCGGGTCTTGATTCGCTTGACGCTGCTG | 3.62 | 4.31 | – | 1.77 | 2.33 | 2.64 | –
13 | CCGATTAACATCACCGGAAATTCTGATGTTAATCGGGTCTTGATTCGCTTGACGCTGCTG | 1.22 | 1.39 | 1.78 | 2.51 | 2.29 | – | –
14 | CCGATTAACATCAAAAAAGTCCGTGATGTTAATCGGGTCTTGATTCGCTTGACGCTGCTG | 1.12 | – | 4.7 | 3.69 | 1.4 | – | –
15 | CCGATTAACATCAAAAATTACCATGATGTTAATCGGGTCTTGATTCGCTTGACGCTGCTG | 1.73 | 3.14 | 3.14 | 1.73 | 2.52 | – | –
16 | CCGATTAACATCAAAAACTTTCCTGATGTTAATCGGGTCTTGATTCGCTTGACGCTGCTG | – | 1.54 | 2.34 | 2.68 | 1.25 | – | –
17 | CCGATTAACATCAAAAAATTTCCTGATGTTAATCGGGTCTTGATTCGCTTGACGCTGCTG | – | 1.31 | 2.34 | 2.22 | 2.27 | – | –
18 | CCGATTAACATCAGACCCCCCCCTGATGTTAATCGGGTCTTGATTCGCTTGACGCTGCTG | – | – | 4.7 | 4.8 | 4.03 | 4.59 | 5.15
19 | CCGATTAACATCAGTTTCCCAAATGATGTTAATCGGGTCTTGATTCGCTTGACGCTGCTG | 2.56 | 3.42 | 1.2 | 1.17 | 1.81 | 2.19 | –
20 | CCGATTAACATCATTCCGGGAAATGATGTTAATCGGGTCTTGATTCGCTTGACGCTGCTG | 2.87 | 3.44 | – | 1.95 | 1.99 | 2.74 | –
21 | CCGATTAACATCAGGAAATAACCTGATGTTAATCGGGTCTTGATTCGCTTGACGCTGCTG | 3.04 | 3.75 | 3.31 | 4.91 | 5.04 | – | –
22 | CCGATTAACATCAAATTTCCGGGTGATGTTAATCGGGTCTTGATTCGCTTGACGCTGCTG | – | 1.31 | – | 1.44 | 1.02 | 1.32 | –
23 | CCGATTAACATCATTCCCGGAAATGATGTTAATCGGGTCTTGATTCGCTTGACGCTGCTG | 3.35 | 2.61 | 1.05 | 2.67 | 1.79 | 2.37 | –
24 | CCGATTAACATCAGGTGATCACCTGATGTTAATCGGGTCTTGATTCGCTTGACGCTGCTG | – | 2.18 | 2.86 | 1.32 | 1.9 | – | –
25 | CCGATTAACATCACGGAATTTCCTGATGTTAATCGGGTCTTGATTCGCTTGACGCTGCTG | – | – | 1.89 | 4.83 | 1.38 | – | –
26 | CCGATTAACATCAGGAATTTTCATGATGTTAATCGGGTCTTGATTCGCTTGACGCTGCTG | – | – | 1.12 | 1.37 | 1.36 | – | –
27 | CCGATTAACATCAGGAAACAACCTGATGTTAATCGGGTCTTGATTCGCTTGACGCTGCTG | – | – | 1.07 | 2.89 | 1.61 | – | –
28 | CCGATTAACATCAGGCAGTTCCCTGATGTTAATCGGGTCTTGATTCGCTTGACGCTGCTG | 1.3 | 1.25 | – | 3.41 | – | – | 1.39
29 | CCGATTAACATCAGGAACGTCCCTGATGTTAATCGGGTCTTGATTCGCTTGACGCTGCTG | 3.14 | – | – | 5.01 | – | – | 3.25
